Test results published in PubChem BioAssay AID624351 (Southern Research Specialized Biocontainment Screening …, 2012).
About 1,400 (58%) of roughly 2,400 compounds were called active. So high a share suggests a set chosen from earlier hits. The list shows a part of the results. A number with no mark means an inactive call.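 Rule for the calls: active = inhibition of 30% or more at any tested dose; inconclusive = primary hits over the limit that were never retested; inactive = the rest.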

Test: coupled detection enzyme interference, dose response, artefact control for MgcRacGAP inhibitor project, biochemical, coupled enzyme counter-screen (AID 624351);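 note: signal is the ADP detection kit reading of free GDP without any GAP enzyme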;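 for inhibition: 0% = median positive control wells and 100% = median negative control wells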
Conditions: ADP Hunter coupled enzyme counter-screen, fluorescence, no MgcRacGAP; series mostly up to 80 µM; inhibition: at the top concentration

Compound | IC50 | inhibition
CC(=O)Nc1ccc(S(=O)(=O)Nc2nc3ccccc3nc2Nc2ccc(C(=O)O)c(O)c2)cc1 | – | 28.3%
COc1ccc(CNC(=O)CN(C)Cc2ccc(C(C)(C)C)cc2)cc1 | – | 24.6%
CCOc1ccc(C2NC(=O)C(C#N)=C(S)N2c2cccc(C)c2)cc1OC (centres undefined) | – | 3.96%
O=C(/C=C/c1ccc(O)c(O)c1)c1ccc(S(=O)(=O)N2CCCCCC2)cc1 | – | 29.4%
Nn1c(=S)[nH]c2sc3c(c2c1=O)CCCC3 | 67.3 µM (active) | –
Cn1cccc1/C=C1\SC(=Nc2ccc(O)cc2)NC1=O | 62.7 µM (active) | –
O=C(O)c1cccc(N/N=C/c2cccs2)c1 | 62.5 µM (active) | –
O=C(c1cccc(Cl)c1)N1CCN(Cc2ccncc2)CC1 | – | 23.4%
O=c1[nH][nH]cc1C=Nc1cc(Cl)ccc1O | 46 µM (active) | –
COc1ccc(CNCC(=O)Nc2cc(OC)cc(OC)c2)cc1 | – | 20.6%
CS/C(=N\S(=O)(=O)c1cccs1)NC(=O)CSc1nc2ccccc2s1 | – | 4.26%
CN(c1ccc(O)cc1)c1nc(-c2ccccc2)cs1 | 53.7 µM (active) | –
COc1ccc(NC(=O)Nc2ccc(N(C)C)cc2)cc1 | 21.9 µM (active) | –
Cc1ccccc1C(OCC(O)CN1CCN(CCO)CC1)c1ccccc1 (centres undefined) | – | 26.4%
CCCN1C(=O)S/C(=C/c2ccc(N3CCOCC3)o2)C1=O | – | 28.1%
N/C(=N\OC(=O)N1c2ccccc2Sc2ccccc21)c1ccccc1 | – | 28.5%
CCOC(=O)Nc1ccc2c(c1)Nc1ccccc1S2 | 40.6 µM (active) | –
CCOC(=O)c1[nH]c2ccccc2c1NC(=S)Nc1cc(C)ccc1C | 39.4 µM (active) | –
O=C(CNCc1ccco1)Nc1cccc(S(=O)(=O)N2CCCCC2)c1 | – | 15.6%
O=C(CNC(=O)c1ccco1)N/N=C/c1ccc(O)cc1O | 78.5 µM (active) | –
Cc1ccc(Cl)cc1-c1ccc(C=Nc2ccc(N3CCOCC3)cc2)o1 | 11.4 µM (active) | –
Cc1cccc(-c2n[nH]c(=S)n2/N=C/c2ccco2)c1 | 78.9 µM (active) | –
O=C(COC(=O)c1ccccc1)Nc1ncc([N+](=O)[O-])s1 | – | 5.57%
CCOC(=O)c1[nH]c2ccccc2c1NC(=S)Nc1cccc(C)c1C | 46 µM (active) | –
CSc1nc(C)c2c(n1)N(c1ccc(O)cc1)CC2 | 16.2 µM (active) | –
CCOc1ccccc1Oc1cn[nH]c1-c1ccc(O)cc1O | 33.8 µM (active) | –
O=c1c(-c2cccc(Cl)c2)c[nH]n1-c1ccccc1 | 52.1 µM (active) | –

Compound | IC50 | inhibition
CCN(CCNCC(O)COc1ccccc1C(C)C)c1cccc(C)c1 (centres undefined) | – | 26%
COc1cc(/C=C/C(=O)N[C@@H](Cc2c[nH]c3ccccc23)C(=O)O)ccc1O | 83.7 µM (active) | –
COc1cc(/C=C/C(=O)OCC(=O)N(C)Cc2ccccc2)ccc1O | 34.7 µM (active) | –
C/C(=N\Nc1ccc(S(=O)(=O)N2CCCCC2)cn1)c1ccc(O)cc1 | 20 µM (active) | –
CN(c1ccc(O)cc1)c1nc(-c2cccnc2)cs1 | 19.9 µM (active) | –
CC[n+]1c(/C=C2\Sc3ccccc3N2C)ccc2cccc(C)c21 | – | 10%
CN(C)c1ccc(/C=N/N2CCN(Cc3ccccc3Cl)CC2)cc1 | 71 µM (active) | –
CC(=O)Nc1n[nH]c(=S)s1 | 48.7 µM (active) | –
COc1cc(/C=N/NC(=O)c2ccoc2C)ccc1O | 32.2 µM (active) | –
CC1(C)CC(=O)C2=C(C1)OC1=C(C(=O)CC(C)(C)C1)C2c1ccc(O)cc1O | – | 5.54%
COC(=O)C1=C(C)N(Cc2ccco2)C(=O)C1 | – | -3.81%
Cc1cc(NC(=O)CN2CCC(C)CC2)no1 | – | 14.8%
O=c1c(O)c(-c2ccc(O)c(O)c2)oc2cc(O)ccc12 | 52.8 µM (active) | –
CCc1ccc(CNc2ccc(N3CCN(C(C)=O)CC3)cc2)cc1 | 9.1 µM (active) | –
OCC1CCCN(C(=S)Nc2ccc(Nc3ccccc3)cc2)C1 (centres undefined) | 41.7 µM (active) | –
O=C1CCCC/C1=C\Nc1ccc(O)cc1 | 13.3 µM (active) | –
C/C(CC(=O)Nc1ccc(N(C)C)cc1)=N\NC(=O)c1ccc([N+](=O)[O-])cc1 | 59.5 µM (active) | –
O=C(Nc1ccc(N2CCCCCC2)cc1)c1ccc[nH]1 | 38.8 µM (active) | –
O=C(CN1CCN(c2ccc(O)cc2)CC1)NC(=O)NCc1ccco1 | 54.7 µM (active) | –
COc1cccc(Oc2cn[nH]c2-c2ccc(O)cc2O)c1 | 52.5 µM (active) | –
CC1=NOC(=O)/C1=C\c1ccc(-c2ccc(Cl)c(C(=O)O)c2)o1 | – | 1.02%
O=C1/C(=C\c2ccc(O)c(O)c2)N=C2CCCCCN12 | 18.3 µM (active) | –
Cc1ccccc1N1C(S)=C(C#N)C(=O)NC1c1cccs1 (centres undefined) | – | 5.79%
CCOc1cc(/C=N/NC(=O)C(=O)NCc2cccnc2)ccc1O | 51.2 µM (active) | –
COC1=C/C(=C/c2c(N)n3cc(C)sc3nc2=O)C=CC1=O | 82 µM (active) | –
C=CCn1c(SCC(=O)Nc2ccc(N(C)C)cc2)nnc1-c1cccc(C)c1 | 58.8 µM (active) | –
Cc1nnc(N=c2ssnc2Cl)o1 | – | 15.3%
